Data taken from PubChem BioAssay (NCATS).
Results filed as inconclusive are left out. Unmarked numbers belong to inactive results. Calls of active or inactive are those of the source. The call rests on the fitted dose curve; in most records, active means well fitted curve in the direction sought with a large enough effect; inconclusive means small, poorly fitted or top-dose-only effect, or another doubt; inactive means no such curve, though single readings can be large; an effect the other way counts as inactive or inconclusive.

Molecular target: Calcium and integrin-binding protein 1 (Homo sapiens) (UniProt Q99828)
Assay: Primary qHTS for Identification of Calcium Integrin Binding Protein 1 (CIB1) Competitor (AID 1508620);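 further: GST tagged CIB1 binding a fluorescein labelled alphaIIb integrin peptide tracer; top concentration of the series differs between compounds; on the % scale 0 is the no-effect control and ±100 the full control effect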
Conditions: CIB1-GST / FITC-alphaIIb peptide fluorescence polarization; series mostly up to 57.7 µM; activity change, negative = inhibition: at the top concentration
Procedure, shortened: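 CIB1-GST (1 uM final) and compound incubated 15 min at room temperature before adding FITC-alphaIIb peptide tracer (100 nM final). Competition for binding read by fluorescence polarization (ex 480, em 540) after another 15 min at room temperature.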

Sequence of Calcium and integrin-binding protein 1 (Homo sapiens) (Q99828 whole entry, looked up): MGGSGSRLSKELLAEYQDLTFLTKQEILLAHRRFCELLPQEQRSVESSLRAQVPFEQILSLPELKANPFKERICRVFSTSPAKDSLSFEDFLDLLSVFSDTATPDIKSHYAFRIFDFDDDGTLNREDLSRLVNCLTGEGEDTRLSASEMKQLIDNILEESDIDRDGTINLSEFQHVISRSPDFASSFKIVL

Row | Compound | activity change, negative = inhibition [%]
1 | CC[C@H]1C=CC=CC[C@@H](C)[C@H](O)[C@@](C)(O)C(=O)[C@@H](C)[C@H](O)[C@@H](C)C(=O)[C@@H](C)[C@H](O)[C@@H](C)C=CC(=O)O[C@@H]2[C@@H](C)[C@H](CC1)O[C@]1(CC[C@H](C)[C@H](C[C@@H](C)O)O1)[C@H]2C | -3.43
2 | c1cc2c(cc1[C@H]1OC[C@H]3[C@H]1CO[C@H]3c1ccc3c(c1)OCO3)OCO2 | -2.81
3 | Cc1c(N)nc([C@H](CC(N)=O)NC[C@@H](N)C(N)=O)nc1C(=O)N[C@H](C(=O)N[C@@H](C)[C@H](O)[C@@H](C)C(=O)N[C@@H](C(=O)NCCc1nc(-c2nc(C(=O)NCCC[S+](C)C)cs2)cs1)[C@@H](C)O)C(O[C@H]1O[C@H](CO)[C@H](O)[C@@H](O)[C@@H]1O[C@H]1O[C@H](CO)[C@@H](O)[C@H](OC(N)=O)[C@H]1O)c1cnc[nH]1 (stereo partly specified) | -0.483
4 | CCC(=O)OC1CCC2C3CCC4=CC(=O)CC[C@@]4(C)C3CC[C@]12C (stereo partly specified) | -1.42
5 | C[C@@]12OC(=O)[C@]1([C@@H](O)[C@@H]1C=CCCC1)NC(=O)[C@H]2CCCl | -0.319

System: not listed separately
Assay: Counterscreen qHTS for small molecule stabilizers of the endoplasmic reticulum resident proteome: GLuc-NoTag assay (AID 1508627);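 further: 0% = thapsigargin alone and -100% = DMSO vehicle control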
Conditions: Gaussia luciferase NoTag secretion counterscreen, luminescence, thapsigargin 100 nM for final 4 h; series mostly up to 76.4 µM; activity change, negative = inhibition: at the top concentration
Procedure, shortened: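 Counterscreen line: SH-SY5Y-GLuc-NoTag cells, treated with compound 19 hr before a 4 hr, 100 nM thapsigargin calcium depletion. Secreted Gaussia luciferase in the medium was measured by luminescence after coelenterazine was added (0.07x final), with cells unlysed.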

Row | Compound | activity change, negative = inhibition [%]
6 | CN1CCN(c2ccc([N+](=O)[O-])c3no[n+]([O-])c23)CC1 | 14.5
7 | C[C@H]1CCCC=CC2C[C@H](O)C[C@@H]2[C@H](O)C=CC(=O)O1 (stereo partly specified) | -51.6
8 | Clc1ccc(C(c2ccc(Cl)cc2)n2cc[n+](CC(OCc3ccc(Cl)cc3Cl)c3ccc(Cl)cc3Cl)c2)cc1 (stereo unspecified) | -59.9
9 | CC=C(C)C(=O)O[C@H]1C(C)=C2[C@@H]3OC(=O)[C@@](C)(O)[C@@]3(O)[C@@H](OC(=O)CCC)C[C@](C)(OC(C)=O)[C@@H]2[C@@H]1OC(=O)CCCCCCC | 16.5

System: not listed separately
Assay: Confirmatory qHTS for small molecule stabilizers of the endoplasmic reticulum resident proteome: Secreted ER Calcium Modulated Protein (SERCaMP) assay (AID 1508628); further: on the % scale 0 is the no-effect control and ±100 the full control effect; nearly all actives have a fitted effect of over 40% in size
Conditions: SERCaMP secreted luciferase ER calcium/proteostasis reporter; series mostly up to 76.3 µM; activity change, negative = decrease: at the top concentration
Procedure, shortened: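 Reporter secretion upon ER calcium depletion (100 nM thapsigargin, 4 h, 37C) is measured as medium luminescence with coelenterazine, after 16 h compound pretreatment of SH-SY5Y-GLuc-SERCaMP cells; primary at three concentrations up to 38.3 uM, follow-up at 11 (up to 76.6 uM).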

Row | Compound | activity change, negative = decrease [%]
10 | CN1CCN(c2ccc([N+](=O)[O-])c3no[n+]([O-])c23)CC1 | -9.86
11 | C[C@H]1CCCC=CC2C[C@H](O)C[C@@H]2[C@H](O)C=CC(=O)O1 (stereo partly specified) | -51.1
12 | Clc1ccc(C(c2ccc(Cl)cc2)n2cc[n+](CC(OCc3ccc(Cl)cc3Cl)c3ccc(Cl)cc3Cl)c2)cc1 (stereo unspecified) | 54.6
13 | CC=C(C)C(=O)O[C@H]1C(C)=C2[C@@H]3OC(=O)[C@@](C)(O)[C@@]3(O)[C@@H](OC(=O)CCC)C[C@](C)(OC(C)=O)[C@@H]2[C@@H]1OC(=O)CCCCCCC | 12.7

System: not listed separately
Assay: Cell Viability qHTS for small molecule stabilizers of the endoplasmic reticulum resident proteome (AID 1508629);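 further: compound exposure about 46 h in total before the viability read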; further: potency means the concentration at half of the fitted maximal effect;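 on max response: human SH-SY5Y neuroblastoma cells carrying the GLuc-SERCaMP reporter; on the % scale 0 is the no-effect control and ±100 the full control effect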
Conditions: cell viability counter-screen, 100 nM thapsigargin for final 4 h

Row | Compound | Potency | max response [%]
14 | C[C@H]1CCCC=CC2C[C@H](O)C[C@@H]2[C@H](O)C=CC(=O)O1 (stereo partly specified) | 70.8 nM (active) | –
15 | Clc1ccc(C(c2ccc(Cl)cc2)n2cc[n+](CC(OCc3ccc(Cl)cc3Cl)c3ccc(Cl)cc3Cl)c2)cc1 (stereo unspecified) | – | -14.7
16 | CC=C(C)C(=O)O[C@H]1C(C)=C2[C@@H]3OC(=O)[C@@](C)(O)[C@@]3(O)[C@@H](OC(=O)CCC)C[C@](C)(OC(C)=O)[C@@H]2[C@@H]1OC(=O)CCCCCCC | 282 nM (active) | –
